# Most compounds without a hit are left out; they make up all but 14% or so of the library.
# Sm TGR block: S. mansoni TGR enzyme inhibition. purified TGR, DTNB reduction, TNB absorbance 405 nm. actives 3% (n = 360,000). Potency, µM (top dose mostly 114 µM), inactives show at the top dose activity change, negative = inhibition, most hits filed as inhibitors; note: potency is the fitted concentration of half-maximal effect; nearly all actives have a fitted effect of over 60% in size
#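 Kinetic colorimetric format: TGR-catalysed, NADPH-driven DTNB reduction monitored via TNB absorbance. Enzyme dispensed at 20 nM; compound exposure 15 min at room temperature before reaction start.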
# Giardia FBPA inh: inhibitors of Giardia lamblia fructose-1,6-bisphosphate aldolase. A8B2U2. purified Giardia FBPA. Potency, µM (top dose mostly 59.6 µM), without a hit: at the top dose activity, negative = inhibition, actives largely listed as inhibitors. actives 0.71% (n = 290,000). AID 2451; note: potency is the fitted concentration of half-maximal effect; nearly all actives have a fitted effect of over 55% in size
# Target sequence (A8B2U2 whole entry, looked up): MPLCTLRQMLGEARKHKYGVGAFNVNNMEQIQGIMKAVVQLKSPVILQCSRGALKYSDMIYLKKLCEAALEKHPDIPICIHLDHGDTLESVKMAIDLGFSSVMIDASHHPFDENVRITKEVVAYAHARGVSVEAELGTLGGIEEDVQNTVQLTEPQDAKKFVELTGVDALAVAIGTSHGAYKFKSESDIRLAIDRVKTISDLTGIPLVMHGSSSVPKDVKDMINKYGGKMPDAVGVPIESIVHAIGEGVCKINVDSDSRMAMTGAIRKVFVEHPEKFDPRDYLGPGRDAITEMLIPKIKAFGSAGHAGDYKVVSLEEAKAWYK
#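 40 nM FBPA preincubated 10 min at RT with compound (up to 57.5 uM final), then substrate plus GAPDH/TPI/NAD/arsenate coupling and diaphorase/resazurin added. Fluorescence read after 20 min at RT, 525/598 nm.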
# Pf growth 96h: P. falciparum growth inhibition at 96 hour, primary screen for plastid delayed-death inhibitors | P. falciparum luciferase reporter growth, 96 h | Potency, µM (doses to about 28.7 µM), inactives show at the highest dose activity change, negative = inhibition, hits mostly inhibitors | actives 6.9% (n = 320,000); note: potency is the fitted concentration of half-maximal effect
#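 Plates of compound plus infected erythrocytes (2% hematocrit, 0.05% parasitemia final) incubate 96 hours, 37 C, 5% CO2. Detection reagent added; reduced luminescence from the parasites' luciferase reporter flags inhibition.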
# HCMV antiviral: inhibitors of human cytomegalovirus; HFF cells, HCMV-luciferase reporter, 72 h; hits give low values; activity change, negative = inhibition, % at 57.5 µM; actives 4.5% (n = 410,000); AID 1259415; in the data active = activity change below about -60%; inconclusive = no clear call, values can overlap the other calls; inactive = above about -39%
#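 Two compound doses tested in HFFs infected with HCMV-luciferase, MOI 1 PFU/cell, 72 h at 37C. Lysate luminescence read with OneGlo; data normalized against buffer-only and 10uM Salinomycin inhibitor controls.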
# Pf growth 48h: inhibits P. falciparum growth in the first generation, 48 h | P. falciparum luciferase growth in erythrocytes, 48 h | Potency, µM (series often up to 28.7 µM), without a hit: at the top dose activity change, negative = inhibition, hits mostly inhibitors | actives 5.9% (n = 310,000); note: potency is the fitted concentration of half-maximal effect
#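 Firefly luciferase activity from engineered P. falciparum reports growth; inhibitors lower the luminescent signal. Cultures contained 2% hematocrit erythrocytes at 0.1% final parasitemia.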
# Active calls of the source: *; i = inactive; u = inconclusive; x = no result shown; [ ] = dose if it differs, or a comment. Unless noted, calls come from the whole dose curve; as a rule, active = well fitted curve in the direction sought with a large enough effect; inconclusive = small, poorly fitted or top-dose-only effect, or another doubt; inactive = no such curve, though single readings can be large; an effect the other way counts as inactive or inconclusive. % is set by controls: 0 for no effect and ±100 for the full control effect.
SMILES,Sm TGR block,Giardia FBPA inh,Pf growth 96h,HCMV antiviral,Pf growth 48h
CC(C)CCNC(=O)CCc1nnc(COc2ccccc2)o1,3.7%,2.8%,u,-5.0,-3.7%
CCCCOC(=O)c1ccc(N/C(=N\S(=O)(=O)c2ccccc2)c2ccccc2)cc1,8.9%,-4.4%,u,64.1,5.1%
COC(=O)CCC(=O)N1CCOCCOCCN(C(=O)CCC(=O)OC)CCOCCOCC1,-0.1%,7.0%,-2.0%,3.3,-26.6%
CC(C)(C)NC(=O)C(c1cccc2ccccc12)n1c(=O)c(-c2cc3ccccc3[nH]2)nc2ccccc21 (centres undefined),x,x,x,9.9,x
CN1C(=O)/C(=C\c2ccncc2)SC1=Nc1ccccc1,2.1%,4.1%,u,-67.0*,u
COc1ccc(-c2csc(NC(=O)Cc3cc(OC)c(OC)c(OC)c3)n2)cc1OC,0.6%,-5.5%,11.7µM*,u,u
COC(=O)[C@]1(C#N)CC(=O)N([C@H](c2ccccc2)[C@@H](O)c2ccccc2)[C@@H]1c1ccccc1,x,x,x,-17.7,x
COc1ccc(OC)c(C(O)c2coc3ccc(O)c(CN4CCOCC4)c23)c1 (centres undefined),-1.1%,1.6%,17.3%,27.8,7.38µM*
CCOC(=O)c1nc2cc3n(c(C)c-2c1C)C(C)C(C)=C3C (centres undefined),-0.9%,-18.0%,2.33µM*,-6.0,7.38µM*
C[C@@H]1COC(=O)[C@@H](Cc2ccc(F)cc2)C/C=C\C[C@@H](CC(=O)N[C@H](CO)Cc2ccccc2)C(=O)N1,x,x,x,-25.5,x
COc1cccc(C(=O)c2c(C)c(CCC#N)n3ccccc23)c1OC,-18.7%,-2.7%,4.6%,0.0,-17.5%
CC(C)(C)C(CO)NC(=O)c1ccc[nH]1 (centres undefined),-4.8%,x,33.6%,-9.6,38.5%
Cc1ccc2oc(=O)c3cnn(CC(=O)N4CCc5ccccc5C4)c3c2c1,1.9%,14.4%,2.62µM*,-4.3,x
COC(=O)C1=C(c2ccc(OCc3ccccc3)cc2)C[C@@H]2CC[C@H]1N2C(=O)NCc1cccc(OC)c1,1.0%,x,u,-67.1*,3.7µM*
Cn1c(=O)c2c(nc(NCc3ccccc3)n2Cc2ccc(Cl)c(Cl)c2)n(C)c1=O,10.2%,x,x,-75.5*,x
COc1cc(C(=O)NCC(c2ccc(N(C)C)cc2)N2CCc3ccccc32)cc(OC)c1OC (centres undefined),-17.2%,x,x,-33.7,x
COc1ccc(-c2nnc(SCC(=O)NC3CCCc4ccccc43)n2N)cc1 (centres undefined),4.8%,0.2%,1.9%,11.6,-6.9%
CC(C)(C)c1ccc(C(=O)NC(=S)NCc2ccco2)cc1,u,x,10.1%,-23.2,u
N/C(=N\N=Cc1ccc2c(c1)OCO2)NN=Cc1ccc2c(c1)OCO2,x,x,x,-73.5*,x
C=CCn1c(SCc2c(C)noc2C)nc2sc3c(c2c1=O)CCCCC3,5.9%,-0.4%,x,-15.1,1.85µM*
CC(C)c1ccc(CN(C)CC(O)c2ccccc2)cc1 (centres undefined),-0.8%,u,9.28µM*,3.9,2.62µM*
COc1ccc(C(=O)NC(Oc2ccccc2)C(Cl)(Cl)Cl)cc1 (centres undefined),u,3.6%,u,26.5,64.2%
Cc1ccccc1N1CCN(Cc2ccc([N+](=O)[O-])o2)CC1,35.5µM*,u,u,-24.7,22.5%
Oc1ccc2[nH]cc(CCCCN3CC=C(c4ccccc4)CC3)c2c1,x,-7.5%,4.26µM*,x,4.26µM*
Cc1c(Cl)ccc2c(C(=O)NCCN3CCCCC3)cc(-c3ccccn3)nc12,-8.8%,7.7%,u,-27.6,u
SMILES,Sm TGR block,Giardia FBPA inh,Pf growth 96h,HCMV antiviral,Pf growth 48h
COc1ccc([C@H]2CC(=O)C=C(c3cccc4c3Oc3ccccc3S4)C2)cc1OC,3.7%,x,u,56.3,u
CCOC(=O)c1[nH]c(C)c(C(=O)/C=C/c2ccc(C(=O)O)cc2)c1C,-6.1%,-19.2%,u,-34.0,11.7µM*
CC(C)(C)C1CCc2[nH]c3ccccc3c(=O)c2C1 (centres undefined),3.9%,-14.6%,u,-2.3,0.522µM*
Cc1ccc(S(=O)(=O)NC(=O)C2(C)CCN2C(=O)COc2ccc(Cl)cc2)nc1 (centres undefined),x,x,x,-14.0,x
N#Cc1c(F)cccc1NCc1cccnc1,-1.6%,16.7%,-14.0%,7.0,x
CN(N=Cc1cccc2cccnc12)c1ccc([N+](=O)[O-])cc1[N+](=O)[O-],x,x,x,-16.2,x
CCCN(CCC)CCNC(=O)c1cc2c(=O)oc3ccc(C)cc3c2s1,-6.1%,x,x,4.7,x
CCCNS(=O)(=O)c1cccc(C(=O)NNC(=O)c2cc(C)oc2C)c1,4.3%,x,8.4%,-16.9,-9.8%
CCCCCC(CC(=O)NO)C(=O)NC(C(=O)N1CCCC1CO)C(C)C (centres undefined),-4.5%,x,2.94µM*,-69.1*,3.29µM*
Nc1nc(SCC(=O)NCC2CCCO2)[nH]c(=O)c1NC(=O)c1ccc(F)c(F)c1 (centres undefined),1.3%,x,16.5µM*,-7.1,1.1%
COc1cc2nc(SCC(=O)NCc3ccco3)n(Cc3ccc(Cl)cc3)c(=O)c2cc1OC,-8.0%,6.7%,0.0%,-68.9*,u
CCOC(=O)CNC1CC(=O)N(c2ccc(Br)cc2)C1=O (centres undefined),10µM*,2.3%,1.6%,11.5,u
Cc1ccc(C)c(NC(=S)N/N=C2/CCCCc3ccccc32)c1,-3.0%,1.1%,4.15µM*,-70.9*,8.28µM*
CCOc1ccccc1C(=O)Nc1cc2c(cc1N1CCCC1)n(CC)c(=O)n2CC,-3.6%,x,-12.5%,-35.1,u
N/C(=N\N=C\c1ccc(Cl)cc1)N/N=C/c1ccc(Cl)cc1,x,x,0.849µM*,5.8,0.757µM*
COc1ccc(CNC(=O)C2CCCN2)cc1OC (centres undefined),x,u,-16.9%,18.3,-0.2%
COc1cc2c(cc1OC)C1(Nc3c-2c(C)nn3-c2ccccc2)C(=O)Nc2ccccc21 (centres undefined),-13.7%,-9.6%,1.47µM*,-21.1,x
Cn1c(=O)c2c(nc(NCCc3ccccc3)n2Cc2ccc(Cl)cc2)n(C)c1=O,-3.0%,x,x,-81.8*,x
C[C@H]1COc2cc(N3CCCCC3)ccc2S(=O)(=O)N1,x,x,x,18.4,x
C[C@@]12CCC(=O)C=C1CC[C@H]1[C@H]3CC[C@](O)(C(=O)CO)[C@]3(C)CC(=O)[C@@H]12,x,-5.0%[21.7 µM],x,x,x
CC(C)CNC(=O)c1ccccc1NC(=O)CN(c1ccccc1)S(=O)(=O)N(C)C,13.8%,-3.7%,-1.2%,-28.5,10.4µM*
O=C1/C(=C/c2ccncc2)SC(=S)N1Cc1ccccc1,-11.4%,-16.7%,u,-72.7*,-18.1%
CCOCCCN(C(=O)c1snc(C(N)=O)c1N)C(C(=O)NC1CCCC1)c1ccc(O)cc1 (centres undefined),-28.2%,-8.9%,u,-9.4,-3.1%
Cc1ccc(NC(=O)CSc2nnc(-c3nnn(-c4ccc(F)cc4)c3C)o2)cc1Br,-6.6%,x,x,32.3,x
Nc1ccccc1NC(=O)OCc1ccccc1,x,x,x,-15.1,x
CCN(Cc1ccccc1)C(=O)COC(=O)c1cc(S(=O)(=O)Nc2c(C)n(C)n(-c3ccccc3)c2=O)ccc1C,-5.9%,7.9%,u,-64.7*,9.7%
Cc1ccc(-n2nc3c(=O)n(CC(=O)NC4CCCCCC4)nc(C)c3c2C)cc1,-3.8%,10.1%,13.1µM*,-32.5,14.8%

# From PubChem BioAssay
